Measurements from PubChem BioAssay (NCI).
The panel holds about 79,000 compounds, 15% with a hit somewhere; the sample as a whole holds those more often. Calls of active or inactive are those of the source. No stated cut-off is given here; in the data, active means growth inhibition above about 70%; inactive means the rest.

Assays:
[1] = NCI Yeast Anticancer Drug Screen. Data for the rad52 strain (AID 147);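 further: 0% = growth of vehicle-treated control cultures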; conditions: S. cerevisiae rad52 mutant growth inhibition, hits give high values
How it was run: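 Screen used a yeast mutant impaired in DNA repair. After compound exposure, growth was measured. Values reflect inhibition compared with vehicle-treated cells.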

[2] = NCI Yeast Anticancer Drug Screen. Data for the wt1 strain (AID 149);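 further: 0% = growth of vehicle-treated wt1 cultures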; conditions: S. cerevisiae wt1 strain (SPY 50644) growth inhibition, hits give high values
How it was run: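 Using yeast strain wt1, compound-induced growth inhibition was determined against vehicle-treated cultures.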

[3] = NCI Yeast Anticancer Drug Screen. Data for the mgt1 strain (AID 153); conditions: S. cerevisiae mgt1 mutant growth inhibition, hits give high values
How it was run: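 Genetically defined yeast (mgt1) treated with compound; inhibition of growth expressed against vehicle-treated controls.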

[4] = NCI Yeast Anticancer Drug Screen. Data for the rad50 strain (AID 155);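 further: 0% = growth of vehicle-only cultures of the same strain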; conditions: S. cerevisiae rad50 strain growth inhibition, hits give high values
How it was run: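 Relative growth inhibition (compound vs vehicle) was measured in yeast with a defined repair-gene alteration.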

[5] = NCI Yeast Anticancer Drug Screen. Data for the mec2-1 strain (AID 157); conditions: S. cerevisiae mec2-1 strain, hits give high values
How it was run: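 Readout is yeast growth inhibition, normalised to vehicle-treated controls, in the mec2-1 strain exposed to compound.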

[6] = NCI Yeast Anticancer Drug Screen. Data for the rad14 strain (AID 159);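 further: 0% = growth of vehicle-treated control cultures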; conditions: S. cerevisiae rad14 strain growth inhibition, hits give high values
How it was run: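 Screen for anticancer potential: a yeast strain altered in DNA damage repair is grown with compound, and reduced growth is quantified against vehicle controls.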

[7] = NCI Yeast Anticancer Drug Screen. Data for the sgs1 mgt1 strain (AID 161);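 further: 0% = growth of cultures given vehicle only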; conditions: S. cerevisiae sgs1 mgt1 strain, hits give high values
How it was run: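 This yeast growth screen uses a strain with defined DNA-repair lesions; compound-treated growth is compared with vehicle-treated growth.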

[8] = NCI Yeast Anticancer Drug Screen. Data for the CLN2oe strain (AID 163);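 further: 0% = growth of vehicle-only control cultures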; conditions: S. cerevisiae CLN2oe strain, hits give high values
How it was run: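 Values reflect how much compound exposure reduced yeast growth, referenced to vehicle-exposed cells. Assay organism is a strain with a defined genetic change affecting cell-cycle control.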

[9] = NCI Yeast Anticancer Drug Screen. Data for the cln2 rad14 strain (AID 165);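 further: 0% = growth equal to vehicle treated cultures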; conditions: S. cerevisiae cln2 rad14 strain, hits give high values
How it was run: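 Relative to vehicle controls, growth inhibition of compound-treated cln2 rad14 yeast was recorded.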

[10] = NCI Yeast Anticancer Drug Screen. Data for the bub3 strain (AID 167); conditions: S. cerevisiae bub3 mutant strain, hits give high values
How it was run: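 Screening used yeast with an engineered genetic alteration affecting cell cycle control. Compound-exposed cultures were compared with vehicle cultures, and reduced growth was taken as inhibition.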

[11] = NCI Yeast Anticancer Drug Screen. Data for the wt2 strain (AID 169);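 further: 0% = growth of vehicle-treated yeast cultures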; conditions: S. cerevisiae wt2 strain growth inhibition, hits give high values
How it was run: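 Values express reduction in yeast growth under compound treatment, referenced to vehicle-treated cells.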

[12] = NCI Yeast Anticancer Drug Screen. Data for the sgs1 strain (AID 173);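 further: 0% = growth of vehicle-only control cultures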; conditions: S. cerevisiae sgs1 mutant, hits give high values
How it was run: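 Treat defined-mutant yeast with compound; measure growth; calculate inhibition relative to vehicle-treated cells.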

[13] = NCI Yeast Anticancer Drug Screen. Data for the mlh1 rad18 strain (AID 175); conditions: S. cerevisiae mlh1 rad18 strain growth inhibition, hits give high values
How it was run: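 Test agents were incubated with a yeast strain of defined genotype (DNA damage repair defect). Inhibition of growth was derived by comparison with vehicle-exposed cultures.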

[14] = NCI Yeast Anticancer Drug Screen. Data for the rad18 strain (AID 177); conditions: S. cerevisiae rad18 mutant growth inhibition, hits give high values
How it was run: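 A genetically defined yeast mutant impaired in DNA damage repair was treated with test compounds, then its growth was measured against cultures receiving vehicle alone.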

[15] = NCI Yeast Anticancer Drug Screen. Data for the rad50EPP+ strain (AID 151);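 further: 0% = growth of vehicle-treated control cultures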; conditions: S. cerevisiae rad50 mutant strain, hits give high values
How it was run: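 Exposing the rad50EPP+ strain to each compound, growth was compared with vehicle-only cultures to give inhibition.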

[16] = NCI Yeast Anticancer Drug Screen. Data for the mlh1 strain (AID 171);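 further: 0% = growth of vehicle-treated control cultures of the same strain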; conditions: S. cerevisiae mlh1 strain growth inhibition, hits give high values
How it was run: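 Steps: expose the defined-mutant yeast strain to compound; expose a parallel culture to vehicle; measure growth; express compound effect as inhibition relative to the vehicle culture.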

[17] = at 5.0 µM (retest, dose inferred, filed as 0.5)
[18] = at 50.0 µM (retest, dose inferred, filed as 5.0)

Measured: growth inhibition

O=[N+]([O-])c1cccc([N+](=O)[O-])c1S(=O)(=O)c1ccccc1
inactive: [2]; at 1.2 µM 20% | [2]; at 3.7 µM 33% | [2]; at 11.0 µM 67% | [3]; at 1.2 µM 19% | [3]; at 3.7 µM 1% | [3]; at 11.0 µM 68% | [5]; at 1.2 µM 19% | [5]; at 3.7 µM 37% | [5]; [17] 14% | [6]; at 1.2 µM -13% | [6]; at 3.7 µM 0% | [6]; at 11.0 µM 59% | [7]; [17] 2% | [7]; [18] 33% | [7]; at 50.0 µM 65.1% | [8]; at 1.2 µM 7% | [8]; at 3.7 µM 4% | [8]; at 11.0 µM 52% | [9]; [17] -8% | [9]; at 50.0 µM 34.8% | [10]; at 1.2 µM 0% | [10]; at 3.7 µM 8% | [10]; [17] 5% | [10]; at 11.0 µM 56% | [11]; at 1.2 µM 1% | [11]; at 3.7 µM 22% | [11]; at 11.0 µM 60% | [12]; at 1.2 µM 22% | [12]; at 3.7 µM 42% | [13]; [17] 41% | [14]; at 1.2 µM 17% | [14]; at 3.7 µM 30%
active: [1]; at 1.2 µM 87% | [1]; at 3.7 µM 93% | [1]; at 11.0 µM 97% | [1]; at 33.0 µM 98% | [1]; at 100.0 µM 97% | [2]; at 33.0 µM 89% | [2]; at 100.0 µM 93% | [3]; at 33.0 µM 93% | [3]; at 100.0 µM 94% | [4]; at 1.2 µM 83% | [4]; at 3.7 µM 91% | [4]; [17] 82% | [4]; at 11.0 µM 95% | [4]; at 33.0 µM 97% | [4]; [18] 87% | [4]; at 50.0 µM 82.8% | [4]; at 100.0 µM 96% | [5]; at 11.0 µM 87% | [5]; at 33.0 µM 96% | [5]; [18] 91% | [5]; at 50.0 µM 83.3% | [5]; at 100.0 µM 95% | [6]; at 33.0 µM 92% | [6]; at 100.0 µM 92% | [8]; at 33.0 µM 84% | [8]; at 100.0 µM 85% | [9]; [18] 76% | [10]; at 33.0 µM 92% | [10]; [18] 88% | [10]; at 50.0 µM 77.6% | [10]; at 100.0 µM 81% | [11]; at 33.0 µM 90% | [11]; at 100.0 µM 94% | [12]; at 11.0 µM 75% | [12]; at 33.0 µM 95% | [12]; at 100.0 µM 94% | [13]; [18] 76% | [13]; at 50.0 µM 87.9% | [14]; at 11.0 µM 82% | [14]; at 33.0 µM 95% | [14]; at 100.0 µM 95%

Nc1nc(-c2cccnc2)cc(-c2cc(-c3cccnc3)nc(N)n2)n1
inactive: [1]; at 1.2 µM 0% | [1]; at 3.7 µM 0% | [1]; at 11.0 µM -3% | [1]; at 33.0 µM -2% | [1]; at 100.0 µM -8% | [15]; at 1.2 µM -2% | [15]; at 3.7 µM -3% | [15]; at 11.0 µM -3% | [15]; at 33.0 µM 0% | [15]; at 100.0 µM -2% | [3]; at 1.2 µM 2% | [3]; at 3.7 µM 2% | [3]; at 11.0 µM 2% | [3]; at 33.0 µM -1% | [3]; at 100.0 µM 3% | [4]; at 1.2 µM 0% | [4]; at 3.7 µM 5% | [4]; [17] 1% | [4]; at 11.0 µM 2% | [4]; at 33.0 µM 4% | [4]; [18] 5% | [4]; at 50.0 µM 3.7% | [4]; at 100.0 µM 8% | [5]; at 1.2 µM 0% | [5]; at 3.7 µM 2% | [5]; [17] 24% | [5]; at 11.0 µM -1% | [5]; at 33.0 µM 0% | [5]; [18] 33% | [5]; at 50.0 µM 1.1% | [5]; at 100.0 µM -6% | [6]; at 1.2 µM -1% | [6]; at 3.7 µM 2% | [6]; at 11.0 µM -1% | [6]; at 33.0 µM 0% | [6]; at 100.0 µM -1% | [7]; [17] 19% | [7]; [18] 15% | [7]; at 50.0 µM 0.15% | [8]; at 1.2 µM -2% | [8]; at 3.7 µM 2% | [8]; at 11.0 µM 2% | [8]; at 33.0 µM 1% | [8]; at 100.0 µM 1% | [9]; [17] 46% | [9]; at 50.0 µM 9.95% | [10]; at 1.2 µM 0% | [10]; at 3.7 µM -6% | [10]; [17] -17% | [10]; at 11.0 µM 0% | [10]; at 33.0 µM -2% | [10]; [18] -5% | [10]; at 50.0 µM 6.3% | [10]; at 100.0 µM -10% | [11]; at 1.2 µM -1% | [11]; at 3.7 µM 0% | [11]; at 11.0 µM 1% | [11]; at 33.0 µM -1% | [11]; at 100.0 µM 0% | [16]; at 1.2 µM -1% | [16]; at 3.7 µM -1% | [16]; at 11.0 µM -13% | [16]; at 33.0 µM -14% | [16]; at 100.0 µM 13% | [12]; at 1.2 µM -2% | [12]; at 3.7 µM -4% | [12]; at 11.0 µM -4% | [12]; at 33.0 µM -6% | [12]; at 100.0 µM -7% | [13]; [17] -15% | [13]; [18] 10% | [13]; at 50.0 µM 28.6% | [14]; at 1.2 µM -2% | [14]; at 3.7 µM -4% | [14]; at 11.0 µM -9% | [14]; at 33.0 µM -18% | [14]; at 100.0 µM -28%
active: [9]; [18] 86%
